The supplement of paper PMC10503962

Each compound was assayed on Trichuris muris adult worms (assay: mean motility score (Paragon pixel variance) of adult worms (arbitrary units); higher = more motile worms, i.e. less anthelmintic effect; extreme values may be limits of the assay). Settings: 100 µM; 24 h.
Method in brief: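 Single adult Trichuris muris worms, collected from infected NOD SCID mice, were placed in 96-well plates with 100 μL RPMI-1640 plus antibiotics and drug at 100 μM (1% v/v DMSO), then kept at 37°C and 5% CO2 for 24 h. Plates were filmed on an automated phenotyping platform (200 frames, 100 ms apart). Motility score came from Paragon pixel-variance analysis, averaged across replicate wells. Each drug had three worms in three wells, run on three separate occasions, with vehicle and positive controls.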
In the case of COc1nc(C)nc(Cl)c1NC1=NCCN1 [moxonidine], the mean motility score is reported as 3500.
Compound Nc1ccc(S(=O)(=O)Nc2ccnn2-c2ccccc2)cc1 [sulfaphenazole] has a mean motility score of 3280.
In the case of NS(=O)(=O)c1cc2c(cc1Cl)NC(CSCc1ccccc1)=NS2(=O)=O [benzthiazide], the mean motility score is reported as 3040.
COC1=C(OC)C(=O)C(CCCCCCCCCCO)=C(C)C1=O [idebenone] gave a mean motility score of 1370.
CCCN(CCc1cccs1)[C@H]1CCc2c(O)cccc2C1 [rotigotine] was tested, and the mean motility score was 3100.
CO[C@H]1/C=C/O[C@@]2(C)Oc3c(C)c(O)c4c(O)c(c(/C=N/N5CCN(C)CC5)c(O)c4c3C2=O)NC(=O)/C(C)=C\C=C\[C@H](C)[C@H](O)[C@@H](C)[C@@H](O)[C@@H](C)[C@H](OC(C)=O)[C@@H]1C [rifampicin] gave a mean motility score of 1330.
CC1=C(/C=C/C(C)=C/C=C/C(C)=C/CO)C(C)(C)CCC1 [retinol] was tested, and the mean motility score was 2970.
Work on O=C1c2c(O)ccc(O)c2C(=O)c2c(NCCNCCO)ccc(NCCNCCO)c21 [mitoxantrone] yielded a mean motility score of 1350.
For O=C(CCCN1CC=C(n2c(O)nc3ccccc32)CC1)c1ccc(F)cc1 [droperidol], the mean motility score was 2120.
For C[C@@H]1C[C@H]2[C@@H]3CCC4=CC(=O)C=C[C@]4(C)[C@@]3(F)[C@@H](O)C[C@]2(C)[C@H]1C(=O)CO [desoximetasone], the mean motility score was 772.
Compound NS(=O)(=O)c1cc(Cl)c(Cl)c(S(N)(=O)=O)c1 [dichlorphenamide] has a mean motility score of 752.
CC(C)C(=O)Nc1ccc([N+](=O)[O-])c(C(F)(F)F)c1 [flutamide] was tested, and the mean motility score was 113.
COc1ccccc1N1CCN(CCCNc2cc(=O)n(C)c(=O)n2C)CC1 [urapidil] was tested, and the mean motility score was 2810.
For Cc1c(-c2ccccc2)oc2c(C(=O)OCCN3CCCCC3)cccc2c1=O [flavoxate], the mean motility score was 4070.
COc1ccc([C@@H]2Sc3ccccc3N(CCN(C)C)C(=O)[C@@H]2OC(C)=O)cc1 [diltiazem] showed a mean motility score of 2070.
CS(=O)(=O)CCNCc1ccc(-c2ccc3ncnc(Nc4ccc(OCc5cccc(F)c5)c(Cl)c4)c3c2)o1 [lapatinib] gave a mean motility score of 999.
CN1CCc2cccc3c2[C@H]1Cc1ccc(O)c(O)c1-3 [apomorphine] showed a mean motility score of 2320.
With C[C@H]1O[C@@H](n2cc(F)c(=O)[nH]c2=O)[C@H](O)[C@@H]1O [doxifluridine] the mean motility score was 2010.
NC[C@H](O)c1ccc(O)c(O)c1 [noradrenaline] was tested, and the mean motility score was 3120.
For CCCCNc1ccc(C(=O)OCCN(C)C)cc1 [tetracaine], the mean motility score was 4810.
With CNC(=O)c1ccccc1Sc1ccc2c(/C=C/c3ccccn3)n[nH]c2c1 [axitinib] the mean motility score was 2490.
Work on Nc1ccc(C(=O)Oc2ccccc2)c(O)c1 [phenyl aminosalicylate] yielded a mean motility score of 1040.
Compound N[C@@H](Cc1cc(I)c(Oc2ccc(O)c(I)c2)c(I)c1)C(=O)O [liothyronine] has a mean motility score of 1020.
Compound CCCCC1C(=O)N(c2ccccc2)N(c2ccccc2)C1=O [phenylbutazone] has a mean motility score of 1530.
In the case of Oc1ccc(O)cc1 [hydroquinone], the mean motility score is reported as 4230.
With Nc1nc(N)c2nc(-c3ccccc3)c(N)nc2n1 [triamterene] the mean motility score was 2070.
Work on Oc1nc2ccccc2n1C1CCN(CCCC(c2ccc(F)cc2)c2ccc(F)cc2)CC1 [pimozide] yielded a mean motility score of 0.
CO[C@@]1(NC(=O)CSCC#N)C(=O)N2C(C(=O)[O-])=C(CSc3nnnn3C)CS[C@@H]21.[Na+] [cefmetazole sodium] was tested, and the mean motility score was 2040.
O=C(CCCN1CCC(O)(c2ccc(Cl)cc2)CC1)c1ccc(F)cc1 [haloperidol] showed a mean motility score of 2820.
In the case of CCOC(=O)n1ccn(C)c1=S [carbimazole], the mean motility score is reported as 1610.
For CCCNCC(O)COc1ccccc1C(=O)CCc1ccccc1 (stereo not drawn) [propafenone], the mean motility score was 1050.
Work on CCC[C@H](N[C@@H](C)C(=O)N1[C@H](C(=O)O)C[C@@H]2CCCC[C@@H]21)C(=O)OCC [perindopril] yielded a mean motility score of 3860.
Nc1ccn([C@H]2CC[C@@H](CO)O2)c(=O)n1 [zalcitabine] gave a mean motility score of 3920.
Work on CCCCCCCCCC(=O)OC1(c2ccc(Cl)cc2)CCN(CCCC(=O)c2ccc(F)cc2)CC1 [haloperidol decanoate] yielded a mean motility score of 4450.
Nc1ccccc1NC(=O)c1ccc(CNC(=O)OCc2cccnc2)cc1 [entinostat] gave a mean motility score of 2720.
Work on O=C(O)Cc1ccc(-c2ccccc2)cc1 [felbinac] yielded a mean motility score of 3440.
Work on CO/N=C(\C(=O)N[C@@H]1C(=O)N2C(C(=O)[O-])=C(COC(N)=O)CS[C@H]12)c1ccco1.[Na+] [cefuroxime sodium] yielded a mean motility score of 2610.
CC(=O)OC(C)C[N+](C)(C)C.[Cl-] (stereo not drawn) [methacholine chloride] was tested, and the mean motility score was 2220.
